# “And” between values parts separate entries of the source, which are not always exact repeats. Identical values can stand only once. Inconclusive results are not listed. A number with no mark means an inactive call. The source made the active and inactive calls. Calls follow the shape of the dose curve; as a rule, active = well fitted cell-killing curve with a large enough effect in the repeat runs; inconclusive = weak or mixed curves; inactive = flat fitted curve, though single readings scatter.
# Test: qHTS assay for small molecule agonists of the antioxidant response element (ARE) signaling pathway measured by Nrf2-dependant transcriptional activity - cell viability counter screen (AID 720653)
# Conditions: ARE-bla HepG2 viability, CellTiter-Glo ATP luminescence, 16 h; max response: stronger effect = lower value
# Excerpt: National Center for Advancing Translational Sciences [NCATS] NIH Chemical Genomics Center [NCGC] U.S. Environmental Protection Agency [EPA] National Institutes of Environmental Health Sciences [NIEHS] National Toxicology Program [NTP] Assay Overview: Oxidative stress has been implicated in the pathogenesis of a variety of diseases ranging from cancer to neurodegeneration. The antioxidant response element (ARE) signaling pathway plays an important role in the amelioration of oxidative stress. The CellSensor ARE-bla HepG2 cell line (Invitrogen) can be used for analyzing the Nrf2/antioxidant response signaling pathway. Nrf2 (NF-E2-related factor 2) and Nrf1 are transcription factors that bind to AREs and activate these genes. The CellSensor ARE-bla HepG2 cell line contains a beta-lactamase reporter gene under control of the Antioxidant Response Element (ARE) stably integrated into HepG2 cells. The activation of the report gene under culture conditions can be detected by fluorescence intensity. The cytotoxicity of the compounds against the ARE-bla HepG2 cell line was quantified by measuring the intracellular ATP content.
# Assay Protocol Summary: ARE-bla HepG2 cells were dispensed at 2,000 cells/5 ul/well in 1536-well black wall/clear bottom plates using a Multidrop Combi (ThermoFisher Scientific, Waltham, MA) dispenser. After the assay plates were incubated at 37C/5% CO2 for 5 hrs, 23 nL of compounds dissolved in DMSO, positive controls or DMSO only was transferred to the assay plate by a pintool work station (Kalypsys, San Diego, CA). The plates were incubated at 37C/5% CO2 for 16 hrs. After 1 uL of LiveBLAzer B/G FRET substrate was added using a Flying Reagent Dispenser (FRD) (Aurora Discovery, San Diego, CA), the assay plates were incubated at room temperature for 2 hrs. The fluorescence intensity was measured by an Envision (PerkinElmer, Shelton, CT) plate reader. Cell viability using CellTiter Glo viability assay (Promega, Madison, WI) was also measured by adding 4 ul/well of CellTiter-Glo reagent into the same assay plate using a FRD. After 30 min incubation at room temperature, the luminescence intensity in the plates was measured using a ViewLux (PerkinElmer) plate reader.
# % is scaled to controls: 0 for no effect and ±100 for the full control effect; potency is read from the fitted curve at half-maximal effect.
SMILES,max response,Potency
[Cl][In]([Cl])[Cl],5.32%,
COc1ccc(Cl)cc1C(=O)NCCc1ccc(S(=O)(=O)NC(=O)NC2CCCCC2)cc1,-18.1%,
C[C@]12CC[C@@H]3c4ccc(O)cc4CC[C@H]3[C@@H]1CCC2=O,-0.718%,
Cc1cc(CC(=O)O)n(C)c1C(=O)c1ccc(Cl)cc1,-9.23%,
CC1(C)[C@@H]2CC[C@@]1(C)C(=O)C2,-10.3%,
CC(O)COc1ccccc1 (centres undefined),-6.41%,
CC12CCC(CC1)C(C)(C)O2,3.37%,
CC1=C(/C=C/C(C)=C/C=C/C(C)=C/C(=O)O)C(C)(C)CCC1,-2.09% and 3.64%,
Cc1cccc(Nc2cc(Cl)nc(SCC(=O)O)n2)c1C,-4.18%,
CCCCCCCCCCCCOS(=O)(=O)O,-1.36% [middle of 4 runs],
O=S(=O)(O)NC1CCCCC1,2.33%,
CNC(=O)Oc1ccc2c(c1)[C@]1(C)CCN(C)[C@@H]1N2C,-1.23%,
O=C1O[C@H]([C@@H](O)CO)C(O)=C1O,26.8% and 1.51%,
CC(CN1c2ccccc2Sc2ccccc21)N(C)C (centres undefined),-20.1%,
C[C@]12C[C@H](O)[C@H]3[C@@H](CCC4=CC(=O)CC[C@@]43C)[C@@H]1CC[C@@H]2C(=O)CO,-15.9% and -13%,
NCCNCCNCCN,-12.2%,
Oc1cccc(O)c1,0.509%,

SMILES,max response,Potency
NC(=O)N/N=C/c1ccc([N+](=O)[O-])o1,-20.9%,
CCCCC(CC)COC(=O)c1ccccc1O (centres undefined),-10.2%,
CCCCOC(=O)c1ccc(O)cc1,4.31% and -13.4%,
CCCc1c(OCCCCc2nn[nH]n2)ccc(C(C)=O)c1O,2.63%,
O=C1c2c(O)cccc2Cc2cccc(O)c21,-0.576%,
CC(O)CN(CCN(CC(C)O)CC(C)O)CC(C)O (centres undefined),-0.296%,
O=C1NS(=O)(=O)c2ccccc21,-2.82%,
NC(=O)c1ncn([C@@H]2O[C@H](CO)[C@@H](O)[C@H]2O)n1,-11.8%,
CN(C)CCCN1c2ccccc2CCc2ccccc21,-13.3%,
CCOC(=O)c1ccc(O)cc1,-0.862%,
COC(=O)C1=C(C)NC(C)=C(C(=O)OC)C1c1ccccc1[N+](=O)[O-],-20.5%,
Cc1c(O)cccc1C(=O)N[C@@H](CSc1ccccc1)[C@H](O)CN1C[C@H]2CCCC[C@H]2C[C@H]1C(=O)NC(C)(C)C,,44.7 µM (active)
Cc1cc2nc3c(=O)[nH]c(=O)nc-3n(C[C@H](O)[C@H](O)[C@H](O)CO)c2cc1C,0.335%,
Nc1ccc(S(=O)(=O)Nc2nccs2)cc1,-8.72%,
CN(C)CCOC(C)(c1ccccc1)c1ccccn1 (centres undefined),-11.9%,
COc1ccccc1O,0.99% and -1.64% and 4.12%,
NCCNCCNCCNCCN,-13.9% and 10.9%,

# Reference: PubChem BioAssay (NCATS)
